Source: PubChem
Most compounds without a hit are left out; they make up all but 6.5% or so of the library.
Autofluor 339: intrinsic fluorescence of library compounds, ex339/em460 – biochemical, MLSMR library, data from DPM-DC assay, artefact control, profiling panel; compound autofluorescence, ex339/em460 nm, NADH buffer; stronger effect = higher value; 1 = no-compound wells, NADH background; fluorescence fold increase at 10 µM; 5.5% of 65,000 active; AID 709, 2007;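 active means at 10 µM, mean starting fluorescence two-fold or more over control wells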;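 further: signal is the first read of a kinetic run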
A340 absorber: compound light absorbance at 340 nm, profiling panel, artefact control, biochemical, MLSMR library, data from PS, PMK, MK assays; 65,000 tested, under 10 active; compound absorbance at 340 nm, fold over control; fold change at 10 µM;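 active means at 10 µM dose, initial 340 nm absorbance at least 2 fold that of control wells; inactive means change under 2 fold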;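 further: initial absorbance extrapolated from kinetic A340 decline of NADH oxidation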
MK inhibit: S. pneumoniae MK inhibitors, primary screen, biochemical, PK/LDH-coupled NADH absorbance. mevalonate kinase [Streptococcus pneumoniae D39]. purified MK, PK/LDH-coupled NADH absorbance 340 nm. inhibition, % at 10 µM. 0.48% of 65,000 active;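 active means ranked among the strongest by inhibition in the single 10 µM screen, a fixed top-ranked set picked for dose follow-up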
Spn PMK inh: S. pneumoniae PMK inhibitors, primary screen, biochemical, mevalonate pathway, pilot trial included | phosphomevalonate kinase (Streptococcus pneumoniae D39) | purified PMK, PK/LDH-coupled NADH absorbance 340 nm | inhibition, % at 10 µM | 0.49% of 65,000 active | AID 539, 2006;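 active means top-ranked compounds by inhibition in the single 10 µM screen, taking a fixed number of the strongest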;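 further: 0% = full reaction with DMSO carrier and 100% = background rate without enzyme reaction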
NADH enzymes: inhibitors of PK/LDH coupling enzymes, profiling panel, artefact control, biochemical, MLSMR library | coupled PK/LDH NADH assays, four targets | IC50, µM (titrated, usually from 10 µM), without a hit: at the highest dose inhibition | 0.02% of 65,000 active | AID 774, 2007;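 active means single-dose screening hits from any of four coupled enzyme assays that gave an IC50 when retested across doses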;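 further: the DPM-DC format reads NADH fluorescence rather than 340 nm absorbance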
Spn DPM-DC inh: S. pneumoniae DPM-DC inhibitors, primary screen, biochemical, PK/LDH-coupled NADH fluorescence; diphosphomevalonate decarboxylase (Streptococcus pneumoniae D39); purified DPM-DC; calls only at 10 µM; 0.49% of 65,000 active; AID 556, 2006;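 active means the 320 compounds with the highest percent inhibition in the single-dose primary screen, excluding strongly autofluorescent ones, cut at about 32% in these data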;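 further: kinetic rate of NADH fluorescence loss reporting ADP formed by the decarboxylase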
* marks the source's active call; other numbers are inactive results; i = inactive; nt = no result shown; + = active, no number.

SMILES	Autofluor 339	A340 absorber	MK inhibit	Spn PMK inh	NADH enzymes	Spn DPM-DC inh
O=C(CCNS(=O)(=O)c1cccc2nsnc12)N1CC(=O)N(CCc2ccccc2)C(=O)C1	1.1	0.99	6	6	4%	i
Cc1[nH]c2ccc(Br)cc2c(=O)c1CN1CCCCC1	1.1	1.1	4	8	4%	i
CCOC(=O)C1CCN(C(=O)Nc2ccc3oc(C)nc3c2)CC1	1.1	1	10	7	6%	i
Cc1ccccc1Cn1cc(NC(=O)c2noc3c2CC(C(C)(C)C)CC3)cn1 (stereo unspecified)	1.7	0.99	5	20	2.6µM*	i
Cc1ccc(S(=O)(=O)N2CCOCC2)cc1C(=O)N1CCOCC1	1	1	2	4	6%	i
COc1ccc2nc(N3CCC(O)CC3)c(C#N)cc2c1	2.9*	0.99	10	21	20%	i
CCSc1nnc(NC(=O)CSc2nc3c(c(=O)n2-c2ccccc2OC)SCC3)s1	1.1	1.1	1	17	6%	i
O=C1Nc2ccccc2C12Nc1ccccc1-c1nc3ccccc3n12 (stereo unspecified)	1.3	1.1	2	5	2%	i
CCCOc1ccc(C2C(C(=O)OC)=CN(CCOC)C=C2C(=O)OC)cc1	2.6*	1	7	17	7%	nt
CC1(C)CC(=O)C(C=NCCN2CCN(C(=O)c3ccccc3)CC2)=C(O)C1	1.1	1	11	0	4%	i
CC(C)CNC(=O)c1c(N)n(/N=C/c2cccnc2)c2nc3ccccc3nc12	2.3*	1	7	4	6%	nt
CCOc1ccccc1N1CCN(CC(O)COc2ccc3c(C)cc(=O)oc3c2)CC1 (stereo unspecified)	1.7	1.1	7	0	6%	i
Cc1ccc(SCCCCN2C(=O)NC(C)(C)C2=O)cc1	1.1	1.1	4	0	1%	i
Cc1ccc(-c2cc(C(F)F)n3ncc(C(=O)N4CCN5CCCC5C4)c3n2)cc1 (stereo unspecified)	1.8	1.1	0	1	5%	i
Cc1cc(N2CCN(C(=O)OC(C)(C)C)CC2)n2ncnc2n1	1.1	1	3	6	3%	i
N#Cc1nc(-c2cccs2)oc1N1CCOCC1	2.3*	1.1	6	0	3%	nt
O=C(O)CCS(=O)(=O)Cc1ccccc1F	1.1	1	1	27*	9%	i
COC(=O)c1cc(NC2c3ccccc3C(=O)N2c2cccnc2)cc(C(=O)OC)c1 (stereo unspecified)	1.4	1.1	7	17	10%	i
COCCn1c(SCc2c(F)cccc2Cl)nc2c1c(=O)[nH]c(=O)n2C	1.1	1	4	0	1%	i
CCN(CC)c1nc(N)c2c(N)nc3c(c2c1C#N)CC(c1ccccc1)O3 (stereo unspecified)	2.1*	1.1	6	14	10%	nt
N#Cc1nc(COc2ccccc2F)oc1NCCCn1ccnc1	1.1	1	0	5	2%	i
Cc1csc2ncc(C(=O)Nc3ccon3)c(=O)n12	4.8*	1.1	0	11	6%	nt
NC(=O)c1c(NC(=O)c2cc3ccccc3o2)sc2c1CCC2	2.1*	1.1	0	9	5%	nt
CC1CCN(c2oc(-c3cccc4ccccc34)nc2C#N)CC1	3*	1	9	10	13%	nt
CCCOc1ccccc1C1C(C(=O)OC)=CN(C(C)C)C=C1C(=O)OC	3.9*	1.1	9	7	8%	nt
SMILES	Autofluor 339	A340 absorber	MK inhibit	Spn PMK inh	NADH enzymes	Spn DPM-DC inh
CCn1c(SC(=O)NC2CCCCC2)nnc1-c1cccs1	1.9	1	11	25*	18%	nt
CCCN1C(=O)c2ccccc2NC1c1ccc(OC)cc1O (stereo unspecified)	5*	1	5	13	9%	nt
CN1CCN(/C=N/c2c(C#N)cnn2Cc2ccccc2)CC1	1.1	1	5	13	6%	i
CCn1c2ccccc2c2cc(CN3CCN(C(=O)c4ccco4)CC3)ccc21	1.1	1	54*	30*	28%	i
COc1cc2c(cc1NCc1ccccn1)oc1ccccc12	2.4*	1	4	4	3%	nt
CC1=C(C(=O)OCC2CCCO2)C(c2ccncc2)C2=C(CCCC2=O)N1 (stereo unspecified)	1.4	1.1	2	6	18%	+
Cn1c(=N)c(S(=O)(=O)c2ccc(Cl)cc2)cc2c(=O)n3ccccc3nc21	1.8	0.98	7	11	6%	i
Cc1cc(C)n2cc(CSc3ncccc3C(=O)O)nc2n1	5*	1	9	13	11%	nt
CCOC(=O)c1c(NC(=O)c2ccn(CC)n2)sc2c1CCCC2	2.7*	1	4	0	13%	nt
COC(=O)CSc1ncc(C#N)c(N)n1	1.2	1.1	6	0	2%	i
Cn1c(=O)c2c(nc(NCCO)n2CCc2ccccc2)n(C)c1=O	1.2	1	7	11	7%	i
CCOc1cc2[nH]c(=O)n(CCCN3CCCC3=O)c(=O)c2cc1OCC	2.3*	1	3	10	8%	i
COCCOC(=O)c1cc(C(=O)c2cc(F)ccc2O)coc1=N	2.4*	1	10	16	8%	i
COC(=O)c1c(NC(=O)c2ccc(C)o2)sc2c1CCCCC2	3.7*	1.1	13	4	9%	nt
CCOC(=O)C1CCN(C(=O)Cc2ccc(OC)c(OC)c2)CC1	1.1	1	2	22	8%	i
COc1ccc2nc(N3CCC(C)CC3)c(C#N)cc2c1	1.4	1	10	2	5%	i
COc1ccc(-n2c(N)c(C(=O)NCC3CCCO3)c3nc4ccccc4nc32)c(OC)c1 (stereo unspecified)	3.9*	1	11	5	8%	nt
CC(=O)Nc1ccn(-c2ccccc2)n1	1.1	1	11	1	2%	i
c1ccc2c(c1)oc1c(NCCCn3ccnc3)ncnc12	1.1	1.1	2	4	2%	i
OCCNCC1(O)C2CC3CC(C2)CC1C3 (stereo unspecified)	1.1	0.99	12	26*	15%	i
Cc1nn(-c2ccccc2)c2sc(C(=O)OCn3nnc4ccccc4c3=O)cc12	1.1	1	0	3	1%	i
Cc1cc(C(=O)Nc2sc(C)c(-c3ccc(F)cc3)c2C(N)=O)no1	2.3*	1	2	8	6%	i
CCCCc1cc(=O)oc2cc(OCC(=O)N(CC)CC)ccc12	2.2*	1.1	9	0	5%	nt
